Experiment [1] can be described thus: qHTS assay to test for compound auto fluorescence at 535 nm (green) in HEK293 cells (AID 720680). On the technique in general: Quantitative high-throughput screening tests each substance at several concentrations.
Experiment [2] is described as follows: qHTS assay to test for compound auto fluorescence at 460 nm (blue) in HEK293 cell free culture (AID 720681). In a few lines:
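Test compounds were pinned into cell-free culture medium (DMEM with 10% FBS) and fluorescence was read directly at Ex/Em 405/460 nm. Signals were expressed as fluorescence equivalents of triamterene, with DMSO vehicle as control.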

Experiment [3] can be described thus: qHTS assay to test for compound auto fluorescence at 535 nm (green) in HEK293 cell free culture (AID 720682). In a few lines: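 Read-out: 485/535 nm fluorescence intensity, calibrated against fluorescein. Medium only (DMEM + 10% FBS, no cells); test compound or DMSO vehicle added by pintool before plate reading.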
A short description of experiment [4]: qHTS assay to test for compound auto fluorescence at 590 nm (red) in HEK293 cell free culture (AID 720683). Also: potency is read from the fitted curve at half-maximal effect. The gist of the method:
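Tox21 10K library compounds were pinned into cell-free DMEM with 10% FBS and fluorescence was read at excitation 540 nm. Activity is expressed as Rose Bengal sodium equivalency.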

The nature of experiment [5]: qHTS assay to test for compound auto fluorescence at 590 nm (red) in HepG2 cell free culture (AID 720684). Also: potency is read from the fitted curve at half-maximal effect. The gist of the method: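 Readout: intrinsic compound fluorescence at 590 nm emission after 540 nm excitation, scaled to Rose Bengal sodium. Matrix was cell-free MEM with 10% FBS; DMSO vehicle wells served as control.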
A short description of experiment [6]: qHTS assay to test for compound auto fluorescence at 460 nm (blue) in HepG2 cell free culture (AID 720685). The gist of the method: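 Cell-free plates of MEM plus 10% FBS received 23 nL compound or DMSO vehicle; blue-channel (405/460 nm) intensity scored against triamterene as reference fluorophore.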
Experiment [7] is described as follows: qHTS assay to test for compound auto fluorescence at 535 nm (green) in HepG2 cell free culture (AID 720686).
A short description of experiment [8]: qHTS assay to test for compound auto fluorescence at 460 nm (blue) in HepG2 cells (AID 720687). The gist of the method:
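Cells (2,000/well in MEM with 10% FBS) attached overnight at 37 C, then were exposed to compound or DMSO for 1 hr at 37 C, 5% CO2. Fluorescence read at Ex/Em 405/460 nm, expressed as triamterene-equivalent signal.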

Experiment [9] concerns the target Glucocorticoid receptor (Homo sapiens) (UniProt P04150). The experiment in a line: qHTS assay to identify small molecule agonists of the glucocorticoid receptor (GR) signaling pathway (AID 720691; active = well fitted activation curve with a large enough effect in the signal ratio in the repeat runs, not every such curve was filed as active; the % refers to the signal ratio). The conditions noted are these: GR-bla HeLa, beta-lactamase reporter ratio, 18 h; activation: at 62.4 µM (top of the series). In a few lines: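 HeLa GR-bla reporter line; cells pre-incubated 4 h, compound in DMSO 18 h at 37 C; LiveBLAzer B/G FRET substrate 2 h RT; fluorescence intensity read-out.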

Values without a mark were called inactive. Inconclusive results are not listed. Active and inactive are the calls of the source. Unless noted, calls follow the shape of the dose curve; as a rule, active = well fitted curve in the direction sought with a large enough effect in the repeat runs; inconclusive = weak or mixed curves; inactive = flat fitted curve, though single readings scatter.
% is scaled to controls: 0 for no effect and ±100 for the full control effect; tags tell the direction and shape of the fitted curve or compound fluorescence and quenching.

Chain of Glucocorticoid receptor (Homo sapiens) (P04150 whole entry, looked up): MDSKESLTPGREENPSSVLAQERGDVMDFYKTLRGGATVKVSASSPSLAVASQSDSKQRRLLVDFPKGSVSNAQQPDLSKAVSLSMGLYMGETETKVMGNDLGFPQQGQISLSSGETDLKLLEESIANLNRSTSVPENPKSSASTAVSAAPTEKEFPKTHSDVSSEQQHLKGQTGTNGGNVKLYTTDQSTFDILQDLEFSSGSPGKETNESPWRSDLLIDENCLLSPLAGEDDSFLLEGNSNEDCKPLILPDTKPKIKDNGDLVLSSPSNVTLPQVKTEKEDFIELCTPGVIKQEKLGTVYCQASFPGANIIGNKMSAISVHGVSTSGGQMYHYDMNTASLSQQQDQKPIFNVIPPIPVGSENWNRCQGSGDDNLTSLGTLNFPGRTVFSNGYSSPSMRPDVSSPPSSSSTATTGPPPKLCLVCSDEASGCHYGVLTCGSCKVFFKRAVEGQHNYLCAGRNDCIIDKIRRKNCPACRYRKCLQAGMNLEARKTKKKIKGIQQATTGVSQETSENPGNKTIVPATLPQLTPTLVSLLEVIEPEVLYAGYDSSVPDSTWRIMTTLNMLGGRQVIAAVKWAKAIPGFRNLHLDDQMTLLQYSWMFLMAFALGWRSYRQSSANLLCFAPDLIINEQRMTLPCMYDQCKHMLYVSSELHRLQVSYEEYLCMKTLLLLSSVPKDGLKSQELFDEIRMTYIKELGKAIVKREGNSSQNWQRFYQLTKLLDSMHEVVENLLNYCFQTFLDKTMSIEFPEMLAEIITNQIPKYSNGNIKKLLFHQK

`O=C1c2ccccc2Cc2ccccc21`: the compound was classed as inactive in experiment [1] and in experiment [3]. In addition, the Potency result in experiment [2], in experiment [4], in experiment [5], in experiment [6], in experiment [7] and in [8] was “inactive” throughout.

With `CC1=C(C(=O)OC(C)C)C(c2cccc([N+](=O)[O-])c2)C(C(=O)OC2CN(C(c3ccccc3)c3ccccc3)C2)=C(N)N1` (configuration not stated), the outcome in [1] and in experiment [3] was inactive. Besides, the Potency entry in experiment [2], in experiment [4], in [5], in experiment [6], in experiment [7] and in experiment [8] was “inactive” in each case.

For `CCN(Cc1cccnc1)C(=O)c1cccc(Cl)c1[C@]1(C)C(=O)N(Cc2ccc(OC)cc2OC)c2ccc(Cl)cc21`, the call in experiment [1] and in experiment [3] was inactive. Also, the Potency entry in [2], in [4], in [5], in experiment [6], in experiment [7] and in experiment [8] was “inactive” throughout.

Consider `CCN1/C(=C/C=C/c2sc3ccccc3[n+]2CC)Sc2ccccc21`, for which the result in [1] and in experiment [3] was inactive. The Potency result in [2], in experiment [6], in [7] and in [8] was “inactive” throughout. In addition, the Potency in experiment [4] was 11.2 µM [fluorescent] (active); in experiment [5], 14.1 µM [fluorescent] (active).

As to `Clc1ccc2cc3ccccc3cc2c1`, the compound was called inactive in [1] and in experiment [3]. Also, the Potency result in experiment [2], in [4], in [5], in [6], in experiment [7] and in [8] was “inactive” in each case.

Take `Cc1cc(O)c(C(C)(C)C)cc1Sc1cc(C(C)(C)C)c(O)cc1C`: the compound was called inactive in experiment [1] and in experiment [3]. Besides, the Potency result in [2], in experiment [4], in experiment [5], in experiment [6] and in [7] was “inactive” throughout.

As to `CCCCCCCCOC(=O)c1ccc(O)cc1`, the compound was called inactive in [1] and in experiment [3]. In addition, the Potency entry in [2], in experiment [4], in [5], in [6], in [7] and in experiment [8] was “inactive” throughout.

For the compound `CC(C)c1ccc2c(c1)CC[C@H]1[C@](C)(CN)CCC[C@]21C`, the compound was called inactive in experiment [1] and in experiment [3]. The Potency entry in experiment [2], in experiment [4], in experiment [5], in experiment [6], in experiment [7] and in experiment [8] was “inactive” throughout.

On to `CCCCc1oc2ccc(NS(C)(=O)=O)cc2c1C(=O)c1ccc(OCCCN(CCCC)CCCC)cc1`, for which the call in experiment [1] and in [3] was inactive. The Potency entry in experiment [2], in experiment [4], in experiment [5], in experiment [6], in [7] and in experiment [8] was “inactive” each time.

For `CC(C)(C)CC(C)(C)c1ccc(OCCOCC[N+](C)(C)Cc2ccccc2)cc1`, the compound was classed as inactive in experiment [1] and in [3]. The Potency entry in [2], in experiment [4], in [5], in experiment [6] and in experiment [7] was “inactive” in each case.

Consider `Cc1cc(N)c(S(=O)(=O)O)cc1Cl`, for which the outcome in experiment [1] and in experiment [3] was inactive. Moreover, the Potency result in experiment [2], in experiment [4] and in experiment [5] was “inactive” each time.

`CC(C)(C)C(=O)OCOC(=O)[C@@H]1N2C(=O)[C@@H](NC(=O)[C@H](N)c3ccccc3)[C@H]2SC1(C)C`: in experiment [1], the fluorescence, % of fluorescein is -0.024% [at 18.6 µM]. Besides, the fluorescence, % of fluorescent control in experiment [2] is 0.0397% [at 18.6 µM]; in [4], 0.0827% [at 18.6 µM]; in experiment [6], 0.014% [at 18.6 µM]; in experiment [8], 0.061% [at 18.6 µM]. Further, the activity change in experiment [3] was 0.023% [at 18.6 µM]. The fluorescence, % of Rose Bengal in experiment [5] is -0.0322% [at 18.6 µM]. Further, the fluorescence, % of fluorescein control in [7] is -0.0041% [at 18.6 µM].

For `[Cl][Au]([Cl])[Cl]`, the compound was classed as inactive in experiment [1] and in experiment [3]. Besides, the Potency entry in experiment [2], in experiment [4], in experiment [5], in experiment [6], in [7] and in experiment [8] was “inactive” each time.

Take `C=CC(=O)OCC(CO)(COCC(COC(=O)C=C)(COC(=O)C=C)COC(=O)C=C)COC(=O)C=C`: the call in [1] and in [3] was inactive. Further, the Potency result in experiment [2], in [4], in experiment [5], in experiment [6], in [7] and in experiment [8] was “inactive” each time.

Take `O=CC=C(c1ccccc1)c1ccccc1`: the compound was classed as inactive in experiment [1] and in experiment [3]. For the same compound, the Potency result in experiment [2], in experiment [4], in experiment [5], in experiment [6], in experiment [7] and in experiment [8] was “inactive” each time.

As to `CCCCCCCCOc1ccccc1C(=O)Nc1ccc(C(=O)OCC[N+](C)(CC)CC)cc1`, the compound was classed as inactive in experiment [1] and in experiment [3]. Moreover, the Potency result in experiment [2], in [4], in [5], in [6], in [7] and in experiment [8] was “inactive” each time.

As for `CSc1ccc(/C=C2/C(C)=C(CC(=O)O)c3cc(F)ccc32)cc1`, the outcome in experiment [1] and in experiment [3] was inactive. Also, the Potency entry in [2], in experiment [4], in experiment [5], in experiment [6], in experiment [7] and in [8] was “inactive” each time.

With `CS(=O)(=O)CCNCc1ccc(-c2ccc3ncnc(Nc4ccc(OCc5cccc(F)c5)c(Cl)c4)c3c2)o1`, the call in experiment [1] and in [3] was inactive. The Potency entry in experiment [2], in experiment [4], in experiment [5], in experiment [6], in [7] and in [8] was “inactive” throughout.

Regarding `CCC1=C[C@@H]2CN(C1)Cc1c([nH]c3ccccc13)[C@@](C(=O)OC)(c1cc3c(cc1OC)N(C)[C@H]1[C@@](O)(C(=O)OC)[C@H](OC(C)=O)[C@]4(CC)C=CCN5CC[C@]31[C@@H]54)C2`, the compound was classed as inactive in experiment [1] and in experiment [3]. Besides, the Potency result in experiment [2], in [4], in experiment [5], in [6], in [7] and in experiment [8] was “inactive” each time. Also, the Potency result in [9] was “inactive”.

For `O=C(c1ccc(F)cc1)C1CCN(CCn2c(=O)[nH]c3ccccc3c2=O)CC1`, the result in experiment [1] and in experiment [3] was inactive. In addition, the Potency entry in experiment [2], in [4], in experiment [5], in experiment [6], in experiment [7] and in experiment [8] was “inactive” each time. For the same compound, in experiment [9], the Potency result is “inactive”.

As for `CC(C)n1nc(-c2cc3cc(O)ccc3[nH]2)c2c(N)ncnc21`, the outcome in [1] and in experiment [3] was inactive. The Potency entry in [2], in [4], in experiment [5], in experiment [6], in [7] and in experiment [8] was “inactive” throughout.

As for `COc1cc(-c2ccc(N=C=O)c(OC)c2)ccc1N=C=O`, the compound was called inactive in experiment [1] and in experiment [3]. The Potency result in [2], in experiment [4], in experiment [5], in [6], in [7] and in experiment [8] was “inactive” throughout.

As to `O=Cc1cc(O)ccc1Br`, the compound was called inactive in [1] and in [3]. Further, the Potency result in experiment [2], in experiment [4], in experiment [5], in [6], in [7] and in [8] was “inactive” each time. For the same compound, in [9], the Potency result was “inactive”.

These data come from PubChem BioAssay (Tox21).
